TROY signal inh: TROY signaling inhibition; AID 1347056; inhibition, % at 10 µM; hit rate 0.98% among 360,000; Q293 LMP1-TROYcd NF-kB luciferase reporter, 4 h;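 active means compounds whose plate-normalised and pattern-corrected inhibition of the luciferase reporter signal at the single screening dose is 50% or more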
HIF-2a block: blocks HIF-2a reporter activity; 786-0 RCC cells HIF-2a reporter, luciferase luminescence, overnight; inhibition, % at 18.8 µM; hit rate 0.72% among 360,000; AID 624352;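 active means inhibition of the luminescence signal of 40% or more relative to plate controls, in a single-dose primary screen at 18.75 µM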
Shn3 3UTR inh: inhibitors of Schnurri-3 3'UTR reporter in osteoblasts; Clone20 osteoblast Shn3 3'UTR firefly luciferase, 24 h; inhibition, % at 12.5 µM; hit rate 0.52% among 360,000; AID 588674;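 active means mean inhibition of at least 75% with every replicate also reaching 75%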;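 further: 0% = median of neutral control wells and 100% = pilot-screen positive control compound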
MITF TRPM1 inh: reduces MITF-dependent TRPM1 promoter luciferase signal | SK-MEL-5 TRPM1 promoter luciferase, 24 h | inhibition, % at 12.5 µM | hit rate 0.83% among 330,000 | AID 488899;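 active means mean inhibition across replicates of 60% or more, whatever share of single replicates reaches that level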
EBV LMP1 NFkB: Epstein-Barr LMP1 NF-kappaB reporter inhibition. LMP1-induced NF-kappaB luciferase reporter cells, luminescence. inhibition, % at 12.5 µM. hit rate 0.69% among 350,000. AID 504558; in the data active means inhibition above about 41%;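 further: 0% = neutral control wells and 100% = reference inhibitor control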
TWEAK-Fn14 inh: TWEAK-Fn14 signaling inhibition; TWEAK-stimulated Fn14 reporter cells, luciferase luminescence, 8 h; inhibition, % at 10 µM; hit rate 2% among 360,000; AID 1159606; in the data active means inhibition above about 50%
* hit, by the source's call. An excerpt weighted towards active compounds, which were near 3.4% of everything screened.

O=C(Oc1ccccc1C(=O)Nc1ccccc1)c1ccc(Br)c([N+](=O)[O-])c1 was read as TROY signal inh -42, HIF-2a block -159, Shn3 3UTR inh -12, MITF TRPM1 inh 3, EBV LMP1 NFkB -11 and TWEAK-Fn14 inh 20.
For O=C(O)c1cccc(COc2ccc(CO)cc2Cl)c1 the results were TROY signal inh -26, HIF-2a block 89*, Shn3 3UTR inh 89*, MITF TRPM1 inh 105*, EBV LMP1 NFkB 91* and TWEAK-Fn14 inh 71*.
`Oc1cccc(Nc2nc(O)c(/C=C3\C=Nc4ccccc43)s2)c1` gave TROY signal inh -41, HIF-2a block -256, Shn3 3UTR inh -116, MITF TRPM1 inh -43, EBV LMP1 NFkB -5 and TWEAK-Fn14 inh 15.
For O=C(O)C1CCC(CNCc2ccncc2)CC1 (centres undefined) the results were TROY signal inh -5, HIF-2a block 14, Shn3 3UTR inh 11, MITF TRPM1 inh 1, EBV LMP1 NFkB -1 and TWEAK-Fn14 inh -8.
Screening CN(CC(=O)Nc1ccccc1Cl)C(=O)c1cccc(S(=O)(=O)N2CCN(c3ccccc3)CC2)c1 returned TROY signal inh 15, HIF-2a block 10, Shn3 3UTR inh 87*, MITF TRPM1 inh 28, EBV LMP1 NFkB 22 and TWEAK-Fn14 inh 24.
Screening O=C(Nc1ccc(C(O)c2ccccc2)cc1)[C@@H]1O[C@H](CO)[C@H](O)[C@H](O)[C@H]1O (some centres undefined) returned TROY signal inh -2, HIF-2a block 9, Shn3 3UTR inh 6 and TWEAK-Fn14 inh 2.
COc1cccc(C(=O)Nc2nc3ccccc3s2)c1 was read as TROY signal inh -18, HIF-2a block -267, Shn3 3UTR inh -2, MITF TRPM1 inh -64, EBV LMP1 NFkB -70 and TWEAK-Fn14 inh 30.
For c1ccc(C[C@H]2CN=C(Nc3ccccc3)N2CC2CCCC2)cc1 the results were TROY signal inh -9, HIF-2a block -17 and TWEAK-Fn14 inh 12.
For CC1(C)N=C(N)N=C(N)N1c1ccc(CCCCc2ccccc2)cc1 the results were TROY signal inh 21, HIF-2a block 30, Shn3 3UTR inh 89*, EBV LMP1 NFkB 54* and TWEAK-Fn14 inh 40.
For COc1ccc(C(C[N+](=O)[O-])c2c(-c3ccccc3)cc3ccccn23)cc1OC (centres undefined) the results were TROY signal inh -13, HIF-2a block 4, Shn3 3UTR inh -14, MITF TRPM1 inh 1, EBV LMP1 NFkB -1 and TWEAK-Fn14 inh -6.
Cc1oc(-c2ccc(Cl)cc2)nc1CN1CCC(C(=O)NCCCN2CCCC(C)C2)CC1 (centres undefined) was read as TROY signal inh -4, HIF-2a block -6, Shn3 3UTR inh -16, MITF TRPM1 inh 96*, EBV LMP1 NFkB -36 and TWEAK-Fn14 inh -11.
Screening COCCOC(=O)C1=C(C)NC2=C(C(=O)CC(C)(C)C2)C1c1ccc(N(C)C)cc1 (centres undefined) returned TROY signal inh -4, HIF-2a block 8, Shn3 3UTR inh 14, MITF TRPM1 inh -4, EBV LMP1 NFkB -7 and TWEAK-Fn14 inh -11.
Cc1nc2cc(NC(=O)Nc3ccccc3Cl)ccc2n1C was read as TROY signal inh 34, HIF-2a block -21, Shn3 3UTR inh 2, MITF TRPM1 inh 16, EBV LMP1 NFkB 14 and TWEAK-Fn14 inh 59*.
CCOC(=O)C1=C(C)NC(C)=C(C(=O)OCC)C1C(=O)OCC(=O)NCc1ccco1 was read as TROY signal inh 12, HIF-2a block 11, Shn3 3UTR inh 96*, MITF TRPM1 inh 11, EBV LMP1 NFkB -1 and TWEAK-Fn14 inh -1.
Screening COc1cc2nc(CN(C)Cc3ccc(Cl)cc3)[nH]c(=O)c2cc1OC returned TROY signal inh -17, HIF-2a block 28, Shn3 3UTR inh -4, MITF TRPM1 inh 10, EBV LMP1 NFkB -3 and TWEAK-Fn14 inh 20.
For Cn1cc(C(=O)N/N=C/c2c(O)ccc3ccccc23)ccc1=O the results were TROY signal inh 6, HIF-2a block -2, Shn3 3UTR inh 91*, MITF TRPM1 inh 69*, EBV LMP1 NFkB 62* and TWEAK-Fn14 inh -5.
`Oc1nc(Nc2cccc(Cl)c2)sc1/C=C1\C=Nc2ccccc21` gave TROY signal inh 83*, HIF-2a block -108, Shn3 3UTR inh -19, MITF TRPM1 inh -2, EBV LMP1 NFkB -25 and TWEAK-Fn14 inh 53*.
For O=C(Sc1cccc2cccnc12)c1ccccc1Br the results were TROY signal inh -19, HIF-2a block 14, Shn3 3UTR inh 99*, MITF TRPM1 inh 85*, EBV LMP1 NFkB -23 and TWEAK-Fn14 inh 101*.
For CCSc1nsc(NC(=O)Nc2ccccc2F)n1 the results were TROY signal inh 11, HIF-2a block -343, Shn3 3UTR inh 10, MITF TRPM1 inh -14, EBV LMP1 NFkB 3 and TWEAK-Fn14 inh -2.
Screening N#Cc1c(-c2ccccc2)nc(SCc2cccc(Cl)c2)[nH]c1=O returned TROY signal inh 58*, HIF-2a block 10, Shn3 3UTR inh -38, MITF TRPM1 inh -2, EBV LMP1 NFkB 2 and TWEAK-Fn14 inh 0.
CC(=O)N(C)c1ccc(C=C2C=Cc3ccccc32)cc1 was read as TROY signal inh 71*, HIF-2a block -106, Shn3 3UTR inh 11, MITF TRPM1 inh -12, EBV LMP1 NFkB 3 and TWEAK-Fn14 inh 79*.
For O=C(CCc1nc(-c2ccccc2)no1)NCC1CCCO1 (centres undefined) the results were TROY signal inh 27, HIF-2a block -19, Shn3 3UTR inh -12, MITF TRPM1 inh -9, EBV LMP1 NFkB 74* and TWEAK-Fn14 inh 19.
`O=C(O)c1ccc(/C=C2\COc3ccccc3C2=O)cc1` gave TROY signal inh -6, HIF-2a block 7, Shn3 3UTR inh 9, MITF TRPM1 inh 13, EBV LMP1 NFkB 3 and TWEAK-Fn14 inh 78*.
For CCc1ccc(NC(=O)c2ccc(F)c(S(=O)(=O)NCC3COc4ccccc4O3)c2)cc1 (centres undefined) the results were TROY signal inh 44, HIF-2a block -72, Shn3 3UTR inh 62, MITF TRPM1 inh 7, EBV LMP1 NFkB 13 and TWEAK-Fn14 inh 62*.
Screening COc1cc(/C=C/c2ccc3cccc(O)c3n2)cc(OC)c1OC returned TROY signal inh -46, HIF-2a block -60, Shn3 3UTR inh -10, MITF TRPM1 inh 78*, EBV LMP1 NFkB -4 and TWEAK-Fn14 inh -46.
Screening COc1cc2cccc(OC)c(=O)c2c(O)c1OC returned TROY signal inh -22, HIF-2a block -99, Shn3 3UTR inh -30, MITF TRPM1 inh -18, EBV LMP1 NFkB 0 and TWEAK-Fn14 inh -41.
For COC(=O)[C@H]1C[C@@]2(O)CN(S(=O)(=O)c3ccc(C)cc3)C[C@@]2(OC(=O)NCC2CCCCC2)C[C@H]1C(=O)OC the results were TROY signal inh -39, HIF-2a block -47, Shn3 3UTR inh -19, EBV LMP1 NFkB -11 and TWEAK-Fn14 inh -11.

Compound activity (PubChem)
